Compounds with a hit are over-represented: about 3.9% of the library has one in this group of screens.
BoNT F protease – BoNT F light chain protease inhibition; actives 0.22% (n = 360,000); Multiplex microsphere protease cleavage assay, flow cytometry; AID 588497; inhibition, % at 10 µM; in the data active = inhibition above about 35%, passing the limit was not always enough; inconclusive = no clear call, values can overlap the other calls; also: plate controls were buffer without enzyme for full effect and enzyme alone for no effect
Anthrax LF inh2 – inhibitors of Bacillus anthracis lethal factor protease | P15917 | multiplex microsphere protease cleavage assay, LF | inhibition, % at 10 µM | actives 0.12% (n = 360,000) | AID 588501; also: plate controls were buffer without enzyme for full effect and enzyme alone for no effect
Autofluor counter – flagged as autofluorescent in microsphere protease counterscreen | fluorescence intensity (test concentration not listed) | AID 624483 | compound autofluorescence counterscreen, microsphere flow cytometry; stronger effect = higher value | actives 3.1% (n = 360,000); in the data active = fluorescence intensity above about 16000; inconclusive = no clear call, values can overlap the other calls
BoNT-A LC inh2 – BoNT A light chain protease inhibition; inhibition, % at 10 µM; AID 588499; actives 0.17% (n = 360,000); multiplex microsphere protease substrate cleavage, flow cytometry; also: plate controls were buffer without enzyme for full effect and enzyme alone for no effect
Vc quorum ag – inducers of Vibrio cholerae quorum light production without autoinducers; V. cholerae BH1578 lux reporter, luminescence, 6 h; activation, % at 18.7 µM; actives 0.16% (n = 350,000); in the data active = activation mostly above about 9.7%, no sharp cut-off; inconclusive = no clear call, values can overlap the other calls; inactive = mostly below about 3.7%
MazF activator – activators of E. coli MazEF toxin-antitoxin RNase | FAM/BHQ RNA-DNA oligo cleavage fluorescence, 5 h | activation, % at 20 µM | actives 0.32% (n = 350,000) | AID 504720; in the data active = activation above about 50%
Target sequence (P0AE70 whole entry, looked up): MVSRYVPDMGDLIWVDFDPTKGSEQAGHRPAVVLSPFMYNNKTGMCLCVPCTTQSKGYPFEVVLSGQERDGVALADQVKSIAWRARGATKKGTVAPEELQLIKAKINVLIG
Active calls of the source: *; i = inactive; ? = inconclusive; / = no result given. Rule as the data show it, unless noted: active = inhibition above about 30%; inconclusive = no clear call, values can overlap the other calls; inactive = below that.

SMILES	BoNT F protease	Anthrax LF inh2	Autofluor counter	BoNT-A LC inh2	Vc quorum ag	MazF activator
O=C(C1CC1)n1cc(C(=S)N2CCOCC2)c2ccccc21	-14.1	3.9	3291	0.1	i	4.0
Clc1ccccc1OCCCCN1CCCC1	6.7	-4.9	20741*	8.6	i	1.0
CC(C)CCCN1C(Nc2ccccc2)=NC[C@@H]1C	-13.4	-8.5	3926	-0.7	i	8.5
CC1(C)CC(=O)CC(C2(O)C(=O)N(Cc3ccccc3)c3ccccc32)O1 (centres undefined)	-4.5	-3.1	5390	0.1	0.6	0.9
O=C(CSc1nc2ccccc2c(=O)n1NC(=O)Cc1ccccc1)NCc1ccccc1	-7.4	0.5	23372*	-1.6	7.4	5.8
O=C(CCc1ccccc1)NNC(=O)COc1ccccc1	-4.3	-2.5	24872*	?	-0.8	6.5
NC(=O)Nc1ccc(C(=O)OCC(=O)c2c[nH]c3ccccc23)cc1	-10.8	-1.5	3902	-0.6	i	0.3
Cc1ccc(OCC(=O)NNC(=O)CCc2ccccc2)cc1	-3.3	-1.0	7920	-0.1	i	6.5
CC(OC(=O)Cn1cc(C(F)(F)F)ccc1=O)C(=O)N(C)c1ccccc1 (centres undefined)	1.6	9.2	3747	1.2	-0.8	7.1
C=CCNC(=O)c1ccc(C(=O)c2ccccc2)cc1	1.7	-0.2	23162*	-0.3	i	8.3
COc1ccc(NC(=O)C2CCN(c3cc(-c4ccccc4)nc4ncnn34)CC2)cc1OC	-1.0	0.6	20978*	?	i	7.9
CCOC(=O)N(CC)c1ccc(C(O)(C(=O)OCC)C(F)(F)F)cc1 (centres undefined)	-23.6	-0.3	4818	-0.6	i	2.9
COc1cccc(/C=N/NC(=O)c2ccc(-n3cnnn3)cc2)c1	-8.9	-7.1	5691	0.4	i	-5.4
CCC(C)[C@H](N)C(=O)N[C@H]1CCC2C3CC=C4C[C@@H](O)CC[C@]4(C)C3CC[C@@]21C (some centres undefined)	-6.6	-5.7	3898	0.9	i	6.2
Cc1ccc(-c2nnn(Cc3nc(N)nc(N4CCOCC4)n3)n2)cc1	-1.1	0.9	23278*	0.0	12.4	6.9
COc1cc(C2=NOC(C(=O)Nc3ccc4c(c3)OCO4)C2)cc(OC)c1OC (centres undefined)	-33.0	-11.9	3272	1.4	0.8	7.4
O=C(O)CCC(=O)Nc1cccc(-c2nc3ccccc3o2)c1	21.2	-4.6	3646	1.9	i	-10.8
COc1ccc(-c2noc(CCC(=O)NC3CCCCCC3)n2)cc1OC	-2.7	-0.5	3045	-0.5	0.0	1.5
Cc1ccc(C(=O)NCc2ccccn2)c(Cl)c1	-0.7	-3.4	3688	-0.5	-0.7	6.8
COc1ccc(CNC(=O)C(c2cccs2)N(C(=O)c2csnn2)C2CC2)cc1 (centres undefined)	-3.3	-1.7	24268*	-2.0	5.3	4.8
O=C(O)CC(Cc1ccccc1)(C(=O)O)c1ccccc1 (centres undefined)	-29.9	3.5	3653	-0.5	0.3	1.8
CCN(CC)CCN1C(=O)c2ccccc2NC1c1ccc(N(C)C)cc1 (centres undefined)	4.6	1.4	2336	0.8	-7.1	5.5
Cc1cc(=O)oc(C)c1C(=O)NCCCN1C(C)CCCC1C (centres undefined)	-2.0	-2.0	24271*	-2.5	-0.7	7.2
C[C@H]1O[C@H]1P(=O)(O)O	0.4	-7.7	4401	-0.4	29.2*	7.5
c1ccc(Nc2ccccc2Nc2ccccn2)nc1	-3.4	0.6	20926*	-0.8	i	1.4
SMILES	BoNT F protease	Anthrax LF inh2	Autofluor counter	BoNT-A LC inh2	Vc quorum ag	MazF activator
CCOc1ccc(C(=O)Nc2ccc(NC(=O)c3ccco3)c(Cl)c2)cc1Cl	-9.7	-1.0	3179	-0.2	i	7.8
CCC(=O)Nc1cc(C(=O)OCC(=O)c2ccc(Cl)cc2Cl)ccc1C	-4.9	-11.1	6011	-0.1	-0.4	-3.6
COC(=O)c1ccc(N=C(c2ccccc2)c2c(O)n(C)c(=O)n(C)c2=O)cc1	-9.7	-7.7	6228	-0.4	i	-3.9
Cc1cccc(NC(=O)c2ccc(OCc3c(C)noc3C)cc2)c1	-1.8	-6.8	3835	0.3	i	5.5
Cn1c(=O)c(N)c2c3c(c(Br)ccc31)C(=O)c1ccccc1-2	-0.8	19.4	3760	38.1*	i	i
CCOc1ccc(CCNC(=O)C2CC(C)=CCC2C(=O)O)cc1OCC (centres undefined)	-21.0	24.2	3677	2.4	-1.9	4.4
Cc1cc2c(c(=O)n1CCc1ccccc1)C(c1ccco1)C(C#N)=C(N)O2 (centres undefined)	-1.9	-1.2	23680*	-0.9	i	-14.7
Cc1cc(SCC(=O)N/N=C/c2ccc(O)c(O)c2O)c(C)cc1Br	-0.6	-0.4	22001*	2.8	i	-10.0
Cc1ccc(NC2=NC(c3ccc(O)cc3)n3c(nc(C)cc3=O)N2)cc1 (centres undefined)	-3.7	0.8	22829*	?	i	-1.6
O=C1c2cccnc2C(=O)N1Cc1ccco1	3.7	1.8	11325	0.5	i	11.3
CCCCC[C@@H](C)N1C[C@H](COCc2ccccc2)Oc2cc(N3CCC[C@@H]3CO)ccc2S1(=O)=O	-6.9	-1.6	5119	0.4	/	/
COC(=O)Cn1c(=O)n(CCc2ccccc2)c(=O)c2c3c(sc21)CCCC3	-9.6	-2.5	10291	-0.7	i	-4.1
COCCn1c(C)cc2c(c1=O)C(c1ccco1)C(C#N)=C(N)O2 (centres undefined)	1.8	-6.7	21595*	1.6	0.0	7.2
c1ccc2c(c1)nc1n2C2(N3CCOCC3)CCCC2C1N1CCOCC1 (centres undefined)	-4.0	-2.0	20620*	-0.9	3.0	-14.6
CCOC(=O)c1cnc(-n2nc(C)cc2C)nc1NC(C)c1ccccc1 (centres undefined)	-3.0	-1.8	16140*	-0.5	2.2	2.7
CCN(CC)C(=O)CSc1nc2ncccc2[nH]1	-4.0	-0.2	24215*	?	i	9.0
CCOc1ccc(C(=O)Nc2c3c(nn2-c2cccc(Cl)c2)CS(=O)C3)cc1 (centres undefined)	-1.4	-0.4	22721*	-1.3	-0.2	-3.2
O=C(Oc1coc(CSc2nnc(NC(=O)C3CC3)s2)cc1=O)c1ccccc1	-0.4	1.4	2569	62.8*	-3.4	0.6
O=C(c1ccco1)N1CCCN(C(=O)c2ccco2)CC1	0.9	0.3	23373*	-0.9	0.7	0.9
Cc1cc(C)n2nc(CCc3ccccc3)nc2n1	3.1	0.0	23082*	0.5	i	5.8
Cc1ccnc2nc(C(=O)OCCOc3ccc(Cl)cc3)nn12	6.9	-1.8	4220	0.5	-1.4	-1.3
CCN(CC)CCNc1ccnc2cc(Cl)ccc12	-0.2	-0.5	20811*	-0.5	i	4.9
c1csc(CNCCN2CCOCC2)c1	-0.3	-2.2	16263*	0.5	-0.6	-2.1
COc1ccccc1NC(=O)CSc1nc(C)c2c(c1C#N)CCCC2	-2.2	-1.3	23495*	-1.9	i	-14.3
COc1ccc(CNC(=O)C(c2cccc(C)c2)N(C(=O)c2csnn2)C2CC2)cc1 (centres undefined)	2.4	-0.4	6028	-0.9	-0.3	3.5
CCCCOc1ccc(C(=O)OCC(=O)Nc2cc(C)on2)cc1	4.1	-0.6	4382	-0.8	i	1.6

Source: PubChem
